In PubChem BioAssay (NCI):
This is part of a sample that, as a whole, favours compounds with a hit. Of some 79,000 tested, about 15% had one in any assay. No stated cut-off is given here; in the data, active means growth inhibition above about 70%; inactive means the rest.

Experiments:
[1] = NCI Yeast Anticancer Drug Screen. Data for the rad50 strain (AID 155);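 further: 0% = growth of vehicle-only cultures of the same strain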; conditions: S. cerevisiae rad50 strain growth inhibition, stronger effect = higher value; at 50.0 µM unless noted
Procedure, shortened: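 DNA repair mutant yeast, compound exposure, growth read-out; inhibition is taken relative to vehicle.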

[2] = NCI Yeast Anticancer Drug Screen. Data for the mec2-1 strain (AID 157); conditions: S. cerevisiae mec2-1 strain, stronger effect = higher value; at 50.0 µM unless noted
Procedure, shortened: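 Strain: mec2-1 (DNA repair/cell cycle alteration). Compound exposure, then growth measured; inhibition expressed relative to vehicle.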

[3] = NCI Yeast Anticancer Drug Screen. Data for the sgs1 mgt1 strain (AID 161);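 further: 0% = growth of cultures given vehicle only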; conditions: S. cerevisiae sgs1 mgt1 strain, stronger effect = higher value; at 50.0 µM unless noted
Procedure, shortened: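 Genetically altered yeast, compound exposure, growth inhibition relative to vehicle.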

[4] = NCI Yeast Anticancer Drug Screen. Data for the cln2 rad14 strain (AID 165);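 further: 0% = growth equal to vehicle treated cultures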; conditions: S. cerevisiae cln2 rad14 strain, stronger effect = higher value; at 50.0 µM unless noted
Procedure, shortened: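 Compounds are applied to the cln2 rad14 yeast strain, and growth is then compared with that of vehicle-treated cultures to give inhibition.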

[5] = NCI Yeast Anticancer Drug Screen. Data for the bub3 strain (AID 167); conditions: S. cerevisiae bub3 mutant strain, stronger effect = higher value; at 50.0 µM unless noted
Procedure, shortened: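 In this screen, a yeast mutant lacking normal mitotic checkpoint function is challenged with compound. Relative growth versus vehicle gives the inhibition value.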

[6] = NCI Yeast Anticancer Drug Screen. Data for the mlh1 rad18 strain (AID 175); conditions: S. cerevisiae mlh1 rad18 strain growth inhibition, stronger effect = higher value; at 50.0 µM unless noted
Procedure, shortened: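 Read-out is yeast growth inhibition, calculated against vehicle-only controls. The compound was applied to a strain engineered with DNA damage repair alterations.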

Measured: growth inhibition

O=C1COC(c2ccccc2O)=NN1Cc1ccccc1
inactive: [1] -14.6% | [2] -0.3% | [3] -5.3% | [4] -4.75% | [5] -8.6% | [6] -1.1%

C=CCc1cn(C2CC(OC(=O)c3ccc(Cl)cc3)C(COC(=O)c3ccc(Cl)cc3)O2)c(=O)[nH]c1=O (stereo unspecified)
inactive: [1] -8.85% | [2] -3.6% | [3] -18.8% | [4] -8.6% | [5] 0.6% | [6] -2.4%

CCOC(=O)[C@H]1Nc2c(cccc2[N+](=O)[O-])C2c3ccccc3CC21 (stereo partly specified)
inactive: [1] 48.5% | [2] 1.55% | [3] 8.6% | [4] 25.3% | [5] 9.5% | [6] 13.6%

S=c1[nH]nc(-c2ccccc2Cl)o1
inactive: [1] -47.9% | [2] -17.7% | [3] -47.8% | [4] -21.2% | [5] -4.75% | [6] -66.2%

OC(Cc1ccc2ccccc2n1)(C(F)(F)F)C(F)(F)F
inactive: [1] -53.8% | [2] -43.6% | [3] -37.4% | [4] -3.85% | [5] -29.9% | [6] -21.8%

NCc1cc(Br)ccc1O
inactive: [1] 24.4% | [2] 3.3% | [3] 23.5% | [4] -66.2% | [5] -11% | [6] 20.6%

O=C1CCCc2ccc3c(c21)CC1(Cc2cc4c(cc2C1)CCCC4)C3
inactive: [1] -22.6% | [2] 9.15% | [3] 34% | [4] -13.9% | [5] 32.4% | [6] -2.7%

O=C1OC(OC2CCCCC2)(c2ccccc2)c2ccccc21 (stereo unspecified)
inactive: [1] -25.1% | [2] -7.75% | [3] -0.15% | [4] -23.5% | [5] -1.65% | [6] -5.55%

CSc1ccc2nncc(SC)c2c1
inactive: [1] 64.2% | [2] 7.05% | [3] 12.9% | [4] 40.1% | [5] 18% | [6] 40.9%

COC1OCC(N=[N+]=[N-])C(OS(C)(=O)=O)C1OS(C)(=O)=O (stereo unspecified)
inactive: [1] -1.65% | [2] -4.3% | [3] 6.85% | [4] -6.75% | [5] -16.4% | [6] -34.5%

NNc1nc(N2CCCCC2)c2[nH]cnc2n1
inactive: [1] 1.1% | [2] -7.65% | [3] -5.6% | [4] 0.1% | [5] 11.8% | [6] 4.95%

c1ccc2c(c1)nnn2C1CCCCO1 (stereo unspecified)
inactive: [1] -4.8% | [2] -13.2% | [3] -19.5% | [4] -5.1% | [5] -22.4% | [6] -72.8%

CC(N1CCS(=O)(=O)CC1)P(=O)(O)O (stereo unspecified)
inactive: [1] 0.3% | [2] 8.3% | [3] 8.8% | [4] -8.5% | [5] 17.8% | [6] 2.3%

O=C1Oc2ccccc2C(=O)/C1=C/N1C(=O)N/C(=C\c2cccc(O)c2)C1=O
inactive: [1] 21.9% | [2] 19.9% | [3] 37.6% | [4] 45.5% | [5] 15.7% | [6] -7.5%

CC(=O)Nc1cccc(Br)c1
inactive: [1] -18.1% | [2] -23.6% | [3] -18.1% | [4] -12.8% | [5] -25.5% | [6] -19.1%

Cc1ccc(N(C)S(=O)(=O)c2ccccc2[N+](=O)[O-])cc1
inactive: [1] 19.1% | [2] -17.6% | [3] 28.3% | [4] 12.1% | [5] 14.1% | [6] 19.6%

CCCCCCCC[n+]1ccc(C#N)cc1
inactive: [1] 11.7% | [2] 4% | [3] 14.3% | [4] 15.9% | [5] 5.65% | [6] 19%

O=C(CCc1ccccc1)On1nnc2ccccc2c1=O
inactive: [1] -19.1% | [2] -14.2% | [3] -29.8% | [4] 9.9% | [5] -14.6% | [6] -29.1%

O=C(ON=C1C=CC(=NOC(=O)c2ccccc2)C=C1)c1ccccc1
inactive: [1] 10.2% | [2] -20.6% | [3] 9.35% | [4] 17.3% | [5] 1.15% | [6] 7.6%

CN(CC#CC#CCN(C)c1ccccc1)c1ccccc1
inactive: [1] -14.2% | [2] -28.1% | [3] -13.6% | [4] -27% | [5] -35.2% | [6] -20.1%

O=C(c1ccc(Cl)cc1)c1ccccc1C(=O)c1ccc(Cl)cc1
inactive: [1] 0.8% | [2] -12.1% | [3] 6.6% | [4] -4.45% | [5] 23% | [6] 15.1%
